More than one record can exist for a structure, and the calls need not agree. The source made the active and inactive calls. How the source made its calls: active means hit-call score of the fitted dose curve at least 0.9, where 1 is the maximum; inactive means score below 0.9.
assay: BSK_BE3C_SRB: Viability Assessment in the BioMAP Diversity Plus: BE3C Assay (AID 2283028); conditions: primary human bronchial epithelial cells;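 on AC50: fitted both ways so AC50 may mark signal gain or loss versus DMSO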
Description: BSK_BE3C is a cell-based, multiplexed-readout assay that uses bronchial epithelial cell, a human lung primary cell, with measurements taken at 24 hours after chemical dosing in a 96-well plate.BSK_BE3C_SRB is an assay component measured in the BSK_BE3C assay. It measures 0.1% sulforhodamine related to cell death using Sulforhodamine staining technology.Data from the assay component BSK_BE3C_SRB was analyzed into 1 assay endpoint. This assay endpoint, BSK_BE3C_SRB, was analyzed with bidirectional fitting relative to DMSO as the negative control and baseline of activity. Using a type of viability reporter, gain or loss-of-signal activity can be used to understand changes in the signaling. Furthermore, this assay endpoint can be referred to as a primary readout, because this assay has produced multiple assay endpoints where this one serves a signaling function. To generalize the intended target to other relatable targets, this assay endpoint is annotated to the cell morphology intended target family, where the subfamily is cell conformation.
The levels of cell surface (or secreted, indicated by the prefix "s") biomarker endpoints were measured by ELISA. Overt cytotoxicity to cells in confluent adherent cultures (all systems other than the BT system) was assessed by measuring total protein levels using sulforhodamine B (SRB) staining in parallel cultures at the time of biomarker measurements, indicated as SRB endpoints. For proliferation assays for adherent cell types, individual cell types are cultured at sub-confluence and relative cell numbers quantified by SRB staining at time points optimized for each system (48 h: 3C and CASM3C systems; 72 h: BT and HDF3CGF systems; 96 h: SAg system). SRB was performed by staining cells with 0.1% SRB after fixation with 10% TCA and reading wells at 560 nm.Viability and proliferation of PBMC (T cells) was quantified by Alamar Blue reduction for the SAg and BT systems. For PBMC viability (referred to as PBMC Cytotoxicity within the assay endpoint names), cells were plated (75,000/well in a 96-well plate) and then chemical samples added for 1 h before addition of activators, SEB and TSST-1 (20 ng/mL final concentration each). Cells were incubated for 90 h. Then, Alamar Blue (20 uL/well) (Invitrogen, Cat DAL1100) was added for 6 h, and the plates were read with a fluorescence microplate reader at 546/580 nm (excitation/emission). For PBMC proliferation, cells were plated and activated as above but incubated for only 16 h prior to addition of Alamar Blue. Plates were read after 6 h.

Row | Structure (SMILES) | outcome | AC50
1 | CCOC(=O)NCCOc1ccc(Oc2ccccc2)cc1 | inactive | –
2 | CCCCOC(=O)C(C)Oc1ccc(Oc2ccc(C(F)(F)F)cn2)cc1 (stereo not given) | inactive | –
3 | CCC(O)=C1C(=O)CC(C(=O)O)CC1=O (stereo not given) | inactive | –
4 | OB(O)O | inactive | –
5 | CCCCOCCOCCOCc1cc2c(cc1CCC)OCO2 | inactive | –
6 | O=C(c1ccc(O)cc1O)c1ccc(O)cc1O | inactive | –
7 | N[C@@H](Cc1cc(I)c(Oc2ccc(O)c(I)c2)c(I)c1)C(=O)O | inactive | –
8 | N#CSCSc1nc2ccccc2s1 | inactive | 5.15 µM (active)
9 | COCCO | inactive | –
10 | CCCCC(CC)CN1C(=O)C2C3C=CC(C3)C2C1=O (stereo not given) | – | 17.3 µM (active)
11 | CCCN(CCC)c1c([N+](=O)[O-])cc(C(F)(F)F)c(N)c1[N+](=O)[O-] | – | 16.4 µM (active)
12 | O=C(Nc1ccc([N+](=O)[O-])cc1Cl)c1cc(Cl)ccc1O | – | 0.34 µM (active)
13 | COC(=O)c1c(Cl)nn(C)c1S(=O)(=O)NC(=O)Nc1nc(OC)cc(OC)n1 | inactive | –
14 | CCCCCCC(C)OC(=O)COc1nc(F)c(Cl)c(N)c1Cl (stereo not given) | inactive | –
15 | Cc1nn(C)c(Oc2ccccc2)c1C=NOCc1ccc(C(=O)OC(C)(C)C)cc1 | – | 12 µM (active)
16 | C[C@]12C[C@H](O)[C@H]3[C@@H](CCC4=CC(=O)CC[C@@]43C)[C@@H]1CC[C@@H]2C(=O)CO | inactive | –
17 | c1ccc2[nH]c(-c3cscn3)nc2c1 | inactive | –
18 | CCCCC(CC)COC(=O)c1ccccc1C(=O)O (stereo not given) | inactive | –
19 | O=C(c1ccccc1)C1CCCCC1 | inactive | –
20 | S=C([S-])NCCNC(=S)[S-].[Mn+2] | inactive | –

Row | Structure (SMILES) | outcome | AC50
21 | O=C(O)c1ccccc1 | inactive | –
22 | S=C(S)NCCNC(=S)S.[Mn+2].[S-]C([S-])=NCCN=C([S-])[S-].[Zn+2] | inactive | –
23 | CCOC(=O)C(C)Oc1ccc(Oc2cnc3cc(Cl)ccc3n2)cc1 (stereo not given) | inactive | –
24 | C#C[C@]1(O)CC[C@H]2[C@@H]3CCC4=CC(=O)CC[C@@H]4[C@H]3CC[C@@]21CC | inactive | –
25 | CCCCOC(=O)[C@@H](C)Oc1ccc(Oc2ccc(C(F)(F)F)cn2)cc1 | inactive | –
26 | C#CCOC(=O)[C@@H](C)Oc1ccc(Oc2ncc(Cl)cc2F)cc1 | inactive | –
27 | CSC(=O)c1cccc2nnsc12 | inactive | –
28 | COC(=O)c1ccc(CNS(C)(=O)=O)cc1S(=O)(=O)NC(=O)Nc1nc(OC)cc(OC)n1 | inactive | –
29 | COC(=O)c1ccc(I)cc1S(=O)(=O)NC(=O)Nc1nc(C)nc(OC)n1 | inactive | –
30 | CCCCCOC(=O)COc1cc(N2C(=O)C3=C(CCCC3)C2=O)c(F)cc1Cl | inactive | –
31 | COC(=O)c1ccccc1C(=O)O | inactive | –
32 | CCN(CC)C(=O)c1cccc(C)c1 | inactive | –
33 | C=CCOC(Cn1ccnc1)c1ccc(Cl)cc1Cl (stereo not given) | inactive | –
34 | CCCN(CCC)C(=O)SCC | inactive | –
35 | CCOC(=O)C(C)Oc1ccc(Oc2nc3ccc(Cl)cc3o2)cc1 (stereo not given) | inactive | –
36 | COc1nc(C)nc(NC(=O)NS(=O)(=O)c2ccccc2OCCCl)n1 | inactive | –
37 | CCOC(=O)c1ccc(O)cc1 | inactive | –
38 | CC(=O)S[C@@H]1CC2=CC(=O)CC[C@]2(C)[C@H]2CC[C@@]3(C)[C@@H](CC[C@@]34CCC(=O)O4)[C@H]12 | inactive | –
39 | CCOC(=O)[C@H](C)Oc1ccc(Oc2nc3ccc(Cl)cc3o2)cc1 | inactive | –

Reference: PubChem BioAssay (EPA / NIEHS)
